# Screens from PubChem BioAssay.
# Most compounds without a hit are left out; they make up all but 2.9% or so of the library.
# EPAC2 antag: human EPAC2 antagonism, validation. Q8WZA2. EPAC2 Rap1B BODIPY-GDP exchange, fluorescence. Potency, µM (doses to about 112 µM), for inactives: top-dose activity, negative = inhibition, usual class: inhibitors. 1.7% of 16,000 active. AID 1645886;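 note: 100% = activation by cAMP agonist control; nearly all actives have a fitted effect of over 40% in size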
# Target sequence (Q8WZA2 whole entry, looked up): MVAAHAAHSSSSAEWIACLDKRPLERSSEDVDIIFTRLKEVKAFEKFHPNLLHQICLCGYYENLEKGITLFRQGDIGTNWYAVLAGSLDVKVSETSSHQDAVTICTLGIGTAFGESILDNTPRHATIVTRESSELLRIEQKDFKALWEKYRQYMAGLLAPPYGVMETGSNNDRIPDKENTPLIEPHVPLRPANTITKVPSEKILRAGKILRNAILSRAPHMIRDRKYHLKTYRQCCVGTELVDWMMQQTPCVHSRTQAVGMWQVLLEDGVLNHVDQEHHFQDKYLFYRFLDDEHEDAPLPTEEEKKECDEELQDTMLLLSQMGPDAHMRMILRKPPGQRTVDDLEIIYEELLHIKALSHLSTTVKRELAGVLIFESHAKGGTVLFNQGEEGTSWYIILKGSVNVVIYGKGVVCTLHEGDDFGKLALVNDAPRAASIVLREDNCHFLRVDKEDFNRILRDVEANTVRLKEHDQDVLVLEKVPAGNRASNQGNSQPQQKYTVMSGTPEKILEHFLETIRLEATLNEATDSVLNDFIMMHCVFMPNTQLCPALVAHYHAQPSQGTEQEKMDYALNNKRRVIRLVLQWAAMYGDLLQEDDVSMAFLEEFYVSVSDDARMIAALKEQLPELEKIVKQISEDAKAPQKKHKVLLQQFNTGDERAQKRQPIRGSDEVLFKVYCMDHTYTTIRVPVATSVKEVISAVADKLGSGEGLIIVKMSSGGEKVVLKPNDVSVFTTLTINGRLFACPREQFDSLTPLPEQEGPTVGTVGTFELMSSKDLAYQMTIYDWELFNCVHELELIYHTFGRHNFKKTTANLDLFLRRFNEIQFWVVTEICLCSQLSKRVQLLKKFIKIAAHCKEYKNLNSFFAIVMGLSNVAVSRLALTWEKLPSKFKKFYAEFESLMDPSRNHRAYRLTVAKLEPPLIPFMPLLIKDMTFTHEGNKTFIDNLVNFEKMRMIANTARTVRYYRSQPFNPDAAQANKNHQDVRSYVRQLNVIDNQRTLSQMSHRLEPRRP
#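 Fluorescent exchange read-out: 100 nM EPAC2 with 250 nM RAP1B–BODIPY-GDP and 50 uM GDP; BODIPY-GDP release lowers fluorescence. Read at 480/540 nm every 5 min for 30 min at room temperature; normalized to 6.5 mM cAMP.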
# EPAC1 agonist: validation of human EPAC1 agonists. O95398. EPAC1 Rap1b BODIPY-GDP exchange, fluorescence. Potency, µM, for the others: max response, positive = active, hits mostly activators. 1% of 16,000 active. AID 1645883; note: nearly all actives have a fitted effect of over 70% in size
# Numbers without * were called inactive; i = inactive; u = inconclusive; ! = a repeat was not active; [ ] = remark or other dose. Calls come from the whole dose curve; as a rule, active = well fitted curve in the direction sought with a large enough effect; inconclusive = small, poorly fitted or top-dose-only effect, or another doubt; inactive = no such curve, though single readings can be large; an effect the other way counts as inactive or inconclusive. Unless noted, % is set by controls: 0 for no effect and ±100 for the full control effect; potency is the fitted concentration of half-maximal effect.
SMILES,EPAC2 antag,EPAC1 agonist
Cc1cc(C)c(S(=O)(=O)Nc2cccc(C(F)(F)F)c2)c(C)c1,40µM*,-11%
COCCn1c(=O)c(CCc2ccccc2)nc2cnc(Nc3ccccc3)nc21,-12%,-21%
O=C(c1cc(C(F)(F)F)cc(C(F)(F)F)c1)N1CCC2(CC1)CN(Cc1ccccc1)C2,-14%,-89%
COC(=O)C1=C(C)NC(C)=C(C(=O)O[C@H]2CCN(Cc3ccccc3)C2)[C@H]1c1cccc([N+](=O)[O-])c1,-11%,u
COc1cccc(N2[C@@H](CC(C)=O)c3cc(C(F)(F)F)ccc3S2(=O)=O)c1,u,-2%
CC(=O)N[C@@H](Cc1c[nH]c2ccccc12)C(=O)OCc1cc(C(F)(F)F)cc(C(F)(F)F)c1,45µM*!,5%
CCCCC(CC)CN=C(N)NC(N)=NCCCCCCN=C(N)NC(N)=NCC(CC)CCCC (stereo not drawn),56µM*,-49%
C[n+]1c2cc(N)ccc2cc2ccc(N)cc21 (tested in a mixture with another compound),i,25µM*
Cc1ccnc2ncccc12,-9%,-29%
O=C1c2ccccc2C(=O)c2cc(Cn3cc(-c4cccc(C(F)(F)F)c4)nn3)ccc21,13%,1%
Clc1ccccc1-c1nccc(-n2ccnc2)n1,-21%,18%
CCc1c(C)c2ccccc2[nH]c1=O,11%,8%
CCNc1ncc2nc(-c3cn(C)c4ccccc34)c(=O)n(-c3ccc(OC)cc3)c2n1,-2%,-44%
O=C(O)c1ccc(OCCn2ccnc2)cc1,-6%,-16%
COc1ccccc1CNc1nc(-c2ccc(N(C)C)cc2)nc2ccccc12,-11%,u
CC1=C(C(=O)OC(C)C)C(c2cccc([N+](=O)[O-])c2)C(C(=O)OC2CN(C(c3ccccc3)c3ccccc3)C2)=C(N)N1 (stereo not drawn),1%,100µM*
Cc1cc(C)c(C(=O)NCc2nc(-c3cccc(NC(=O)C4CCCN(C)C4)c3)oc2C)[nH]1 (stereo not drawn),2%,0%
CN(C)CCCN1c2ccccc2Sc2ccc(Cl)cc21,-24%,1%
COC(=O)C1=C(C)NC(C)=C([N+](=O)[O-])C1c1ccccc1C(F)(F)F (stereo not drawn),40µM*!,2%
CCCCC[C@H](O)C=C[C@H]1[C@H](O)CC(=O)[C@H]1CCCCCCC(=O)O,56µM*,-19%
O=c1c(O)c(-c2ccccc2)oc2ccc3occc3c12,7.1µM*,u
OC1(c2cccnc2)CCN(Cc2ccc3c(c2)CN(Cc2cc(F)cc(F)c2)CCO3)CC1,-5%,-4%
CCN(CC)c1ccccc1/C=C/[n+]1ccc(CCCCI)c2ccccc21,56µM*,-110%
CN(C)c1ccc(/C=C/c2ccnc3ccc4ccccc4c23)cc1,u,15%
CC(C)(C=O)Cc1cc(C(C)(C)C)c(O)c(C(C)(C)C)c1,u,5%
SMILES,EPAC2 antag,EPAC1 agonist
O=C(O)COc1ccc(C(=O)c2cccs2)c(Cl)c1Cl,-6%,-12%
COc1ccccc1-c1nc(Nc2ccncc2)c2ccccc2n1,-12%,-4%
CCCCOCCOCCOCc1cc2c(cc1CCC)OCO2,50µM*!,-3%
CCCCCCCCCC[n+]1ccc(/C=C/c2c[nH]c3ccccc23)c2ccccc21,-9%,-60%
C1=C/C(=C2/C=Cc3ccccc32)c2ccccc2N1,-14%,u
CC1CCC2=C1C[C@H](C(C)(C)O)CC[C@@H]2C (stereo partly drawn),-17%,29%
CCCN1CCC(=O)N([C@H](COc2ccccc2)Cc2ccccc2)CC1,16%,5%
C=CCCCCCCCCCCCC(O)CC(O)CO (stereo not drawn) (tested in a mixture with another compound),40µM*,-143%
CC1=C(CC(=O)O)c2cc(F)ccc2/C1=C\c1ccc(S(C)(=O)=O)cc1,16%,9%
c1cncc(CNc2ccnc(-c3cccnc3)n2)c1,6%,20%
C[C@@H]1CCC(=O)N(CC[C@H](Oc2ccccc2)c2ccccc2)CC1,79µM*,-19%
COc1cccc(Nc2ncc3nc(-c4ccc(F)cc4)c(=O)n(CCC#N)c3n2)c1,-19%,112µM*
O=C1c2ccccc2C(=O)c2c(O)ccc(O)c21,57%,-23%
COc1ccc2[nH]cc(CCNc3ncncc3-c3ccccc3Cl)c2c1,u,-26%
COc1ccc2[nH]c(-c3ccccc3)c(CCNC(C)=O)c2c1,u,-3%
C=CCCCCCCCCCCCC(O)CC(O)COC(C)=O (stereo not drawn),u,-118%
Clc1ccc(C(Cn2ccnc2)OCc2c(Cl)cccc2Cl)c(Cl)c1 (stereo not drawn),u,40µM*!
COc1cccc(Nc2ncc3nc(-c4cccs4)c(=O)n(CCC#N)c3n2)c1,3%,u
COC(=O)[C@H](Cc1ccccc1)N(Cc1ccc(C)cc1)S(C)(=O)=O,u,19%
N#CCCn1c(=O)cnc2cnc(OCc3ccccc3)nc21,-25%,11%
Cn1cccc1C(=O)N1CCC2(CCN(Cc3ccc(C#N)cc3)CC2)CC1,-16%,10%
O=C(O)c1ccccc1Nc1cccc(OCc2ccc3ccccc3n2)c1,-27%,-5%
N#CCCn1c(=O)c(-c2ccc(Cl)cc2)nc2cnc(Nc3ccccc3)nc21,-3%,112µM*
C=CS(=O)(=O)N(Cc1ccccc1)[C@H](CO)CC(C)C,79µM*,-51%
CN(C)C(N)=NCCC[C@H](N)C(=O)O,-13%,-7%
SMILES,EPAC2 antag,EPAC1 agonist
CCCN=C(N)NCCC[C@H](N)C(=O)O,-23%,-2%
Cn1c(=O)c2[nH]c(Br)nc2n(C)c1=O,4%,-24%
Cn1cccc1C(=O)N1CCC2(CCCN(Cc3nccs3)C2)CC1,-20%,-35%
CCOC(=O)[C@H](CCc1ccccc1)N[C@@H](C)C(=O)N1[C@@H](C(=O)O)C[C@@H]2CCC[C@@H]21,i,45µM*
C#C[C@]1(OC(C)=O)CC[C@H]2[C@@H]3CCC4=C[C@@H](OC(C)=O)CC[C@@H]4[C@H]3CC[C@@]21C,u,45µM*!
CCCN1CCC(=O)N([C@H](COc2ccccc2)CC(C)C)CC1,10%,-17%
CCOC(=O)C1=C(C)NC(C)=C(C(=O)OC)[C@H]1c1cccc([N+](=O)[O-])c1,18µM*,15%
OC[C@H]1O[C@H](n2cnc3c(N[C@H]4CCC[C@@H]4O)ncnc32)[C@H](O)[C@@H]1O,-13%,-1%
CCCS(=O)(=O)NCc1c(C)ncc2c1CCN(C(=O)c1c(F)ccc(F)c1F)C2,7%,12%
COc1c2ccoc2nc2c(OC)c(O[C@@H]3O[C@H](C)[C@@H](O)[C@@H](O)[C@H]3O)ccc12,18%,-18%
COc1ccc(CCNc2ncnc3sc(C(=O)N4CCCCC4)c(C)c23)cc1OC,-6%,2%
COc1ccc(-c2nc3cnc(Nc4ccccc4)nc3n(CCC#N)c2=O)cc1,-4%,112µM*
N#CCCn1c(=O)c(-c2cccs2)nc2cnc(N3CCOCC3)nc21,29%,63µM*
O=C(c1cnccn1)N1CCC2(CCCN(C(c3ccccc3)c3ccccc3)C2)CC1,u,-34%
